Consider 94 compounds from PubChem BioAssay AID567 (The Scripps Research Institute Molecular Screening Center, 2006).

Screen size: about 65,000 compounds; about 370 (0.57%) were called active. The sample as a whole holds a higher share of actives than the screen did. A number with no mark means an inactive call.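 Rule for the calls: active = activation above the screen-wide mean activation plus 3 SD (cut at about 19% in these data); inactive = the rest.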

5-hydroxytryptamine receptor 1A (Homo sapiens), sequence (P08908 whole entry, looked up): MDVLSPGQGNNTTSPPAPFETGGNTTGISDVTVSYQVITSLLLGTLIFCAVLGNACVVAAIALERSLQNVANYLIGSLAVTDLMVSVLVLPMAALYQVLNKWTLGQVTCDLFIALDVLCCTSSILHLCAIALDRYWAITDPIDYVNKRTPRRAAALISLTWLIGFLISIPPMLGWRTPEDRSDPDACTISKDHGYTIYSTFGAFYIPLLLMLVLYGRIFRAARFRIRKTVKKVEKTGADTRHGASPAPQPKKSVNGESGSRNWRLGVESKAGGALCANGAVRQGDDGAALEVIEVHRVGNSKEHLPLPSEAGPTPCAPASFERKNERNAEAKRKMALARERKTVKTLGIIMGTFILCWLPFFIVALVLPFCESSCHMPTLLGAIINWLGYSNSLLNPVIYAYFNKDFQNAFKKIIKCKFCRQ

The assay addresses 5-hydroxytryptamine receptor 1A (Homo sapiens) (UniProt P08908). Nature of the assay: agonism at serotonin HTR1A receptor – cell-based, CHO, Ga15 NFAT-bla reporter, primary screen (AID 567).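 Note: 0% = DMSO wells and 100% = 5-CT at EC100.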 As to conditions: CHO 5-HT1a Ga15 NFAT-bla reporter, FRET ratio; at 10 µM; active compounds read high; 0% basal, 100% maximal reference agonist.
Turning to `Cc1csc(NC(=O)NC2(C(F)(F)F)Oc3ccccc3O2)n1`, the activation is 1.56%. In the case of `COC(=O)C1=CN(C)C=C(C(=O)OC)C1c1ccc(Cl)cc1Cl`, the activation was 13.7%. Under `COc1cccc(OCC(O)CN2CCN(CCO)CC2)c1` (centres undefined) stands 1%. For the compound `COc1ccc(C)cc1NC(=O)CSc1nc(SC)ns1`, the activation is -0.56%. As for `CCC12CN3CC(CC)(CN(C1)C31C(=O)N(C)c3ccc(C)cc31)C2=O` (centres undefined), the activation is -2.01%. Under `CCCC(=O)Nc1ccccc1N1CCN(C(=O)c2ccccc2)CC1` stands 0.59%. As to `CCOc1ccc(Cn2nnc(C(=O)Nc3ccc(OC)cc3OC)c2N)cc1`, the activation was 3.25%. For `Cc1[nH]c2ccc(S(N)(=O)=O)cc2c1C`, the activation was -0.45%. `COc1ccc(C(C(O)C(=O)c2c[nH]c3ccccc23)N2CCN(c3ccccc3)CC2)cc1` (centres undefined): the activation is -3.45%. As for `CCn1c(SCC(=O)Nc2ccc3c(c2)OCCO3)nc2c(c1=O)SC(C)C2` (centres undefined), the figure is 1.05%; as for `CCC(=O)Nc1ccccc1C(=O)N1CCN(Cc2ccccc2)CC1`, -6.46%. For `CC(=O)Nc1ccc(S(=O)(=O)Nc2nc3n(n2)C(c2ccccc2)CC(=O)N3)cc1` (centres undefined), the activation is -0.5%.

Regarding `COc1ccc(F)cc1S(=O)(=O)Nc1ccc2c(c1)OCO2`, the activation is -5.74%. Take `CC1Cn2c(nnc2-c2cccs2)S1` (centres undefined): the activation was 0.5%. `Cc1ccc(C(=O)N(CN2CCCC2=O)c2ccc(F)cc2)cc1`: the activation is -4.03%. Regarding `O=c1c2cc3c(=O)n(CC4CCCO4)c(=O)c3cc2c(=O)n1CC1CCCO1` (centres undefined), the activation was -2.73%. Turning to `Cc1ccc(Oc2ccc(N)cc2)cc1`, the activation is 61.2% (active). Take `CCOC(=O)c1cc2cc(-c3c(C(=O)OCC)oc4cc(O)cc(O)c4c3=O)ccc2o1`: the activation is 20.4% (active).

Regarding `COC(=O)CNC(=O)c1ccc2c(c1)S(=O)(=O)c1ccccc1C2=O`, the activation was 1.02%.

With `CCc1ccccc1N(CC(=O)N1CCN(c2ccccc2F)CC1)S(C)(=O)=O`, the activation was -1.54%. With `COCCCn1c2nc3ccccc3nc2c2c(=O)n(Cc3ccc(Cl)cc3)c(C)nc21`, the activation is 1.36%. Take `COc1ccc(-c2nnc(SCC(=O)NC3CCCCC3)o2)cc1OC`: the activation is -1.36%. As to `CCOc1ccc(C2C(C(=O)NC)=C(C)Nc3nc4ccccc4n32)cc1OC` (centres undefined), the activation is -2.74%. For `CCn1nnc(NC(=O)c2c(OC)cccc2OC)n1`, the activation is 0.51%. Take `Cc1cc(NC(=O)Cn2nc(C(F)(F)F)c3c2CCCC3)no1`: the activation is -1.46%. Consider `C=CCn1c(N)c(C(=O)OCC(C)C)c2nc3ccccc3nc21`, for which the activation is 0.61%. For the compound `Cc1ccc(S(=O)(=O)C(C#N)c2nc3ccccc3nc2N2CCCC2)cc1C` (centres undefined), the activation is 1.05%. For the compound `COc1cccc(-n2c(Cc3cc(=O)[nH]c(=O)[nH]3)nnc2SCC(=O)Nc2ccccc2)c1`, the activation was -5.6%. As for `CCOC(=O)C1=C(C)NC(C)=C(C(=O)OCC)C1c1ccccn1`, the activation is -1.2%. As for `O=c1ccc2cc(S(=O)(=O)N3CCN(c4ccccc4)CC3)ccc2o1`, the figure is -2.8%; as for `CC(=O)Cc1nsc(NC(=O)c2csc3c2CCCC3)n1`, 0.34%. Under `O=C(CSc1ncccn1)NC(=O)NCc1ccccc1` stands -2.73%; under `CCC(C)NC(=O)C1CCC(=O)N1Cc1ccc(C)cc1` (centres undefined), -3.11%; under `CCn1c(SCC(=O)Nc2cc(C)ccc2C)nnc1-c1cnccn1`, -3.82%. For the compound `Cc1cccc(N2CCN(C(c3ccccc3)c3nnnn3CC3CCCO3)CC2)c1C` (centres undefined), the activation is -0.4%. Under `CCOC(=O)Cc1csc(NC(=O)CSc2nc(C)cc(=O)[nH]2)n1` stands -1.16%. As for `O=C(CCCC(=O)N(CC(=O)NC1CCCC1)Cc1ccccc1Cl)Nc1ccccn1`, the figure is 0.54%; as for `Cc1ccc(C(=O)CS(C)(=O)=O)cc1`, -5.39%. As for `COc1ccc(NC(C)=O)cc1NC(=O)CN1CCN(c2ccccn2)CC1`, the figure is -1.16%. For the compound `CCC(=O)c1ccc(OCC(O)CN2CC(C)OC(C)C2)cc1` (centres undefined), the activation is -2.72%. In the case of `CCOC(=O)C1C(=O)C=C(c2ccc(OC)cc2)CC1c1ccco1` (centres undefined), the activation was -1.83%. With `CN(C)/C=C1/Nc2ccccc2C1=O`, the activation is -1.11%.

On to `CCOC(=O)CSc1nnc(-c2ccncc2)o1`, for which the activation was -4.83%. Regarding `CCn1c(-c2cc(OC)ccc2OC)csc1=Nc1c(C)n(C)n(-c2ccccc2)c1=O`, the activation is -3.67%.

`Cc1cnc(NC(=O)CSc2nnc(-c3ccc(Cl)cc3Cl)n2N)s1`: the activation was -1.25%. Turning to `C=CCn1c(N)c(S(=O)(=O)c2cccs2)c2nc3ccccc3nc21`, the activation is -0.33%. Regarding `C=CCNc1nnc(SCC(=O)N2CCCCC2)c2ccccc12`, the activation was 0.32%. Under `CCCC(=O)Nc1nnc(CC(=O)OCC)s1` stands -1.79%. With `Cc1noc(C)c1COC(=O)Cn1c(C)nc2ccccc21`, the activation is -2.62%. In the case of `Cc1cc(C(=O)COC(=O)CCCN2C(=O)c3ccccc3C2=O)c(C)n1C`, the activation is -2.69%. With `O=c1c2ccccc2oc2nc3n(c(=O)c12)CCCS3`, the activation is -0.78%. On to `O=S(=O)(Nc1ccccn1)c1ccc(Oc2ccccc2)cc1`, for which the activation is 0.59%. Consider `Cn1c(C(=O)NCCN2CCc3ccccc3C2)cc2c(=O)[nH]c3ccccc3c21`, for which the activation is -1.75%. Consider `Cn1cc(S(=O)(=O)N2CCC(Cc3ccccc3)CC2)c(=O)n(C)c1=O`, for which the activation is -1.31%. As to `c1ccc2cc(OCCN3CCCC3)ccc2c1`, the activation is -1%.

For `O=C(CCCn1c(=O)[nH]c2cc(Cl)ccc2c1=O)NCCN1CCN(c2ccccc2)CC1`, the activation is -0.6%. As for `O=C(COc1ccc(S(=O)(=O)NCCc2ccccc2)cc1)N1CCCC1`, the figure is -3.17%. In the case of `c1cnn(-c2cc(N3CCOCC3)ncn2)c1`, the activation is 42% (active).

Consider `COc1cccc2c(=O)n(CC(=O)N3CCCCCC3)ccc12`, for which the activation was -2.41%. With `O=C(Nc1ccc(Cl)cn1)Nc1cccs1`, the activation is -4.12%. For the compound `O=C(O)C1CCCN(S(=O)(=O)c2cccc3cccnc23)C1` (centres undefined), the activation is -4.76%. With `CCN1CCN(Cc2nc3c(c(=O)n(C)c(=O)n3C)n2CC(=O)c2ccccc2)CC1`, the activation was -1.47%.

For `O=C1Nc2c(Br)cc(Br)cc2C1(O)N1CCOCC1` (centres undefined), the activation was 0.9%. Under `CCn1c(CNC(=O)c2ccc(OC)c(OC)c2)nnc1SCC(=O)Nc1ccccc1` stands 1.92%; under `N#Cc1cccc(CSc2nnc(CCCO)n2-c2ccccc2)c1`, 77% (active); under `COc1cccc(C2/C(=C(/O)c3ccncc3)C(=O)C(=O)N2CCCN(C)C)c1` (centres undefined), -2.65%. With `O=C(CCn1c(=O)[nH]c2ccccc2c1=O)NCCCN1CCN(c2cccc(Cl)c2)CC1`, the activation was 21.7% (active). Under `CC(=O)c1cccc(S(=O)(=O)N2CCC(n3nnc4cc(F)ccc43)CC2)c1` stands 1.45%.

Turning to `O=C(CN1CCN(c2ccccc2F)CC1)c1ccc2c(c1)OCO2`, the activation was -1.08%. Regarding `CN1C(=O)c2ccc(NC(=O)c3c(F)c(F)c(F)c(F)c3F)cc2C1=O`, the activation is -1.19%. Consider `Cc1cc(C)c(NC(=O)CS(=O)CC(=O)Nc2cccnc2)c(C)c1` (centres undefined), for which the activation was 0.42%.

As for `CCc1c(C)nc2cc(-c3cccs3)[nH]n2c1=O`, the activation was -3.62%.

Turning to `CCCCC(=O)N1CC2(C)CN(C(=O)CCCC)CC(C)(C1)C2=O`, the activation was -3.12%.

For the compound `O=C(NC1CCCCC1)n1c(=O)oc2cc(S(=O)(=O)N3CCCCC3)ccc21`, the activation is 1.83%. As to `COc1ccc(O)c(C=Nc2cc(C)on2)c1`, the activation was -4.57%. For the compound `Cc1onc(-c2ccccc2)c1C(=O)Nc1ccccc1C#N`, the activation is -0.43%. Take `O=C(CS(=O)(=O)c1cn(Cc2cccc(F)c2)c2ccccc12)N1CCCCC1`: the activation is 0.6%. In the case of `COc1cccc2c(C)c(C(=O)O)[nH]c12`, the activation was 1.98%. Turning to `COc1ccc(Cn2c(=O)sc3ccccc32)cc1OC`, the activation is 1.04%. Turning to `COC(=O)c1ccc2c(=O)n(CC3CCCO3)c(=S)[nH]c2c1` (centres undefined), the activation is 66.3% (active). Regarding `O=C(Nc1ccc(Cl)cn1)c1cnn2cccnc12`, the activation is 193% (active). Consider `CN(C)S(=O)(=O)c1ccc(Oc2ccc(S(=O)(=O)N(C)C)cc2)cc1`, for which the activation was -1.45%. As for `CC(C)(C)OC(=O)c1c(N)n(CCCN2CCCC2=O)c2nc3ccccc3nc12`, the activation is 4.61%. As for `COc1cccc(Oc2ccc(N)cc2)c1`, the activation was -1.26%.

`CNC(=O)c1nnn(-c2ccccc2)c1C(=O)NC`: the activation is -1.73%. Take `Cc1nc2ccccc2cc1O`: the activation was 0.14%. As for `Cc1cc(N2C(=O)c3ccc(C(=O)NCc4ccccc4)cc3C2=O)no1`, the figure is -3.09%. For the compound `N#Cc1c(N)n(CCOC(=O)c2ccc(Cl)cc2)c2nc3ccccc3nc12`, the activation is 27.6% (active). Consider `Cc1cc(=O)cc(C)[nH]1`, for which the activation was -2.27%. On to `CCCOc1ccc(N2CC(C(=O)Nc3ccccn3)CC2=O)cc1` (centres undefined), for which the activation is -1.38%. Under `CCC(=O)c1ccc(OCC(O)CN2C(=O)NC(C)(C)C2=O)cc1` (centres undefined) stands 80.3% (active); under `O=C(NC1CCCCC1)c1ccc2c(=O)n(CC3CCCO3)c(=O)[nH]c2c1` (centres undefined), -3.15%.

As to `CC1CCCC(C)N1CCCNC(=O)c1cc2c(=O)n(C)c3ccccc3c2n1C` (centres undefined), the activation was -1.82%. Under `COC(=O)c1ccc(C2NC(=O)NC(C)=C2C(=O)N(C)C)cc1` (centres undefined) stands -3.69%.
